Assay results as given in PubChem BioAssay (EPA / NIEHS).
Several values for one entry are separate records, joined by “and”; a condition that tells them apart may be missing. Identical values can stand only once. More than one record can exist for a structure, and the calls need not agree. Activity calls are given as the source filed them. How the source made its calls: active means hit-call score of the fitted dose curve at least 0.9, where 1 is the maximum; inactive means score below 0.9.

Key:
[1] = read-out: Monokine induced gamma interferon (MIG), CXCL9 (gene 4283); experiment: BSK_KF3CT_MIG: BioMAP Diversity Plus: KF3CT Assay for Monokine induced gamma interferon (MIG) Biomarker Activity (AID 2284248); settings: primary human keratinocytes with fibroblasts
Method in brief: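 Human keratinocyte plus foreskin fibroblast primary co-culture dosed with test chemical for 24 h; MIG level measured by ELISA and fitted in the positive direction against DMSO as baseline.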

[2] = read-out: Interferon-inducible T-cell alpha chemoattractant (ITAC), CXCL11 (gene 6373); experiment: BSK_hDFCGF_ITAC: BioMAP Diversity Plus: hDFCGF Assay for Interferon-inducible T-cell alpha chemoattractant (ITAC) Biomarker Activity (AID 2284251); settings: primary human foreskin fibroblasts
Method in brief: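 Measured by ELISA, the chemokine level serves as the endpoint in human skin fibroblast primary cultures 24 h after compound addition. Increases relative to DMSO-treated wells define activity.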

[3] = read-out: Plasminogen activator inhibitor-1 (PAI1), SERPINE1 (gene 5054); experiment: BSK_KF3CT_PAI1: BioMAP Diversity Plus: KF3CT Assay for Plasminogen activator inhibitor-1 (PAI1) Biomarker Activity (AID 2284252); settings: primary human keratinocytes with fibroblasts
Method in brief: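 PAI-1 levels quantified by ELISA after 24 h compound exposure of primary human skin keratinocytes co-cultured with fibroblasts. Activity is the gain relative to DMSO; cytotoxicity tracked in parallel cultures via SRB staining.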

[4] = read-out: Interleukin-8 (IL8), CXCL8 (gene 3576); experiment: BSK_KF3CT_IL8: BioMAP Diversity Plus: KF3CT Assay for Interleukin-8 (IL8) Biomarker Activity (AID 2284254); settings: primary human keratinocytes with fibroblasts
Method in brief: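 Human primary keratinocyte plus foreskin fibroblast co-culture dosed with test chemicals; IL-8 measured by ELISA 24 h after dosing. Activity fitted in the positive direction relative to DMSO negative control.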

[5] = read-out: Plasminogen activator inhibitor-1 (PAI1), SERPINE1 (gene 5054); experiment: BSK_MyoF_PAI1: BioMAP Diversity Plus: MyoF Assay for Plasminogen activator inhibitor-1 (PAI1) Biomarker Activity (AID 2284256); settings: primary human lung fibroblasts
Method in brief: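 ELISA read-out of PAI-1 from primary human lung fibroblast cultures 24 h after dosing; gain-of-signal fit versus DMSO control.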

[6] = read-out: Decorin, DCN (gene 1634); experiment: BSK_MyoF_Decorin: BioMAP Diversity Plus: MyoF Assay for Decorin Biomarker Activity (AID 2284265); settings: primary human lung fibroblasts
Method in brief: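 Human lung fibroblasts in the MyoF system were exposed to compound for 24 h, after which decorin was quantified by ELISA. Activity was fitted in the positive direction relative to DMSO negative control.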

[7] = BSK_MyoF_SRB: Viability Assessment in the BioMAP Diversity Plus: MyoF Assay (AID 2284267); settings: primary human lung fibroblasts;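 further: total protein by SRB absorbance in parallel cultures as cytotoxicity measure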
Method in brief: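 Cytotoxicity read-out: after 10% TCA fixation, parallel human lung fibroblast cultures were stained with 0.1% SRB at 24 h post-dosing and read at 560 nm; DMSO served as baseline.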

[8] = read-out: Matrix Metallopeptidase 1 (MMP1), MMP1 (gene 4312); experiment: BSK_MyoF_MMP1: BioMAP Diversity Plus: MyoF Assay for Matrix Metallopeptidase 1 (MMP1) Biomarker Activity (AID 2284268); settings: primary human lung fibroblasts
Method in brief: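 ELISA readout of MMP1 in primary human lung fibroblast cultures, 24 h post-dosing. Gain of signal versus DMSO vehicle control defines activity. Parallel SRB staining (0.1% after 10% TCA fixation, 560 nm) flags overt cytotoxicity.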

[9] = read-out: Monocyte Chemoattractant Protein-1 (MCP1), CCL2 (gene 6347); experiment: BSK_IMphg_MCP1: BioMAP Diversity Plus: IMphg Assay for Monocyte Chemoattractant Protein-1 (MCP1) Biomarker Activity (AID 2284253); settings: primary human endothelial cells with macrophages
Method in brief: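 ELISA readout of MCP-1 at 24 hours in IMphg co-cultures of venular endothelial cells and macrophages, normalised to DMSO; parallel cultures stained with sulforhodamine B for overt cytotoxicity.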

[10] = read-out: Macrophage Inflammatory Protein-1 Alpha (MIP1a), CCL3 (gene 6348); experiment: BSK_IMphg_MIP1a: BioMAP Diversity Plus: IMphg Assay for Macrophage Inflammatory Protein-1 Alpha (MIP1a) Biomarker Activity (AID 2284255); settings: primary human endothelial cells with macrophages
Method in brief: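 MIP-1a protein levels were quantified by ELISA after 24 h treatment of human endothelial cell–macrophage co-cultures, compared with DMSO. Parallel cultures were fixed with TCA and stained with 0.1% SRB to gauge overt cytotoxicity.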

[11] = read-out: CD69, CD69 (gene 969); experiment: BSK_IMphg_CD69: BioMAP Diversity Plus: IMphg Assay for CD69 Biomarker Activity (AID 2284257); settings: primary human endothelial cells with macrophages
Method in brief: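 Readout is ELISA for CD69 in primary human venular endothelial cell/macrophage co-culture, taken at 24 h post-dosing. SRB staining of parallel cultures gauged overt cytotoxicity; signal increase versus DMSO defined activity.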

[12] = read-out: Eotaxin 3, CCL26 (gene 10344); experiment: BSK_BF4T_Eotaxin3: BioMAP Diversity Plus: BF4T Assay for Eotaxin 3 Biomarker Activity (AID 2284258); settings: primary human bronchial epithelial cells with fibroblasts
Method in brief: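 ELISA measurement of Eotaxin-3 after 24 h chemical exposure in a bronchial epithelial/dermal fibroblast co-culture, with DMSO as baseline. Parallel SRB staining (0.1% SRB after 10% TCA fixation, 560 nm) flagged overt cytotoxicity.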

[13] = read-out: Intercellular Adhesion Molecule 1 (ICAM1), ICAM1 (gene 3383); experiment: BSK_BF4T_ICAM1: BioMAP Diversity Plus: BF4T Assay for Intercellular Adhesion Molecule 1 (ICAM1) Biomarker Activity (AID 2284260); settings: primary human bronchial epithelial cells with fibroblasts
Method in brief: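 ICAM-1 levels measured by ELISA after 24 h chemical treatment of bronchial epithelial cell/dermal fibroblast co-cultures, read against DMSO baseline. Overt cytotoxicity checked in parallel cultures by sulforhodamine B staining.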

[14] = read-out: CD90, THY1 (gene 7070); experiment: BSK_BF4T_CD90: BioMAP Diversity Plus: BF4T Assay for CD90 Biomarker Activity (AID 2284262); settings: primary human bronchial epithelial cells with fibroblasts
Method in brief: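 CD90 levels by ELISA after 24 h treatment of human bronchial epithelial cell/dermal fibroblast cultures, analysed versus DMSO. Overt cytotoxicity checked in parallel cultures by sulforhodamine B staining.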

[15] = read-out: Interleukin-8 (IL8), CXCL8 (gene 3576); experiment: BSK_BF4T_IL8: BioMAP Diversity Plus: BF4T Assay for Interleukin-8 (IL8) Biomarker Activity (AID 2284263); settings: primary human bronchial epithelial cells with fibroblasts
Method in brief: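 Human bronchial epithelial cells with dermal fibroblasts co-culture; IL-8 measured by ELISA 24 hours after dosing, fitted vs DMSO. Cytotoxicity tracked in parallel cultures by SRB total-protein staining.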

[16] = read-out: Interleukin-1 alpha (IL1a), IL1A (gene 3552); experiment: BSK_BF4T_IL1a: BioMAP Diversity Plus: BF4T Assay for Interleukin-1 alpha (IL1a) Biomarker Activity (AID 2284264); settings: primary human bronchial epithelial cells with fibroblasts
Method in brief: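 ELISA read-out of IL-1α from bronchial epithelial cell/dermal fibroblast co-cultures 24 h after compound addition. Increases scored against DMSO negative control. Cytotoxicity monitored by sulforhodamine B staining of parallel cultures.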

[17] = read-out: KRT18 (gene 3875); experiment: BSK_BF4T_Keratin818: BioMAP Diversity Plus: BF4T Assay for Keratin 818 Biomarker Activity (AID 2284266); settings: primary human bronchial epithelial cells with fibroblasts
Method in brief: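 Keratin 8/18 levels quantified by ELISA after 24 h chemical treatment of bronchial epithelial cell/dermal fibroblast co-cultures, fitted in positive direction relative to DMSO. Parallel SRB staining tracks overt cytotoxicity.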

[18] = read-out: Matrix Metallopeptidase 1 (MMP1), MMP1 (gene 4312); experiment: BSK_BF4T_MMP1: BioMAP Diversity Plus: BF4T Assay for Matrix Metallopeptidase 1 (MMP1) Biomarker Activity (AID 2284270); settings: primary human bronchial epithelial cells with fibroblasts
Method in brief: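 MMP-1 quantified by ELISA in primary human bronchial epithelial/dermal fibroblast co-cultures, 24 hours post-dosing, with DMSO as baseline; parallel sulforhodamine B staining (560 nm) tracks overt cytotoxicity.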

[19] = read-out: Matrix Metallopeptidase 3 (MMP3), MMP3 (gene 4314); experiment: BSK_BF4T_MMP3: BioMAP Diversity Plus: BF4T Assay for Matrix Metallopeptidase 3 (MMP3) Biomarker Activity (AID 2284271); settings: primary human bronchial epithelial cells with fibroblasts
Method in brief: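 MMP-3 level read by ELISA after 24 h chemical exposure of bronchial epithelial cell/dermal fibroblast co-cultures, fitted upward relative to DMSO. Parallel cultures stained with 0.1% SRB after TCA fixation gauge overt cytotoxicity.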

[20] = read-out: Tissue plasminogen activator (tPA), PLAT (gene 5327); experiment: BSK_BF4T_tPA: BioMAP Diversity Plus: BF4T Assay for Tissue plasminogen activator (tPA) Biomarker Activity (AID 2284272); settings: primary human bronchial epithelial cells with fibroblasts
Method in brief: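 tPA level quantified by ELISA at 24 h post-treatment in bronchial epithelial/dermal fibroblast co-cultures, gain of signal scored against DMSO baseline. Parallel cultures stained with 0.1% SRB (560 nm) to flag overt cytotoxicity.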

Measured: AC50

COP(=O)(CCC(=O)NCO)OC
inactive: [1] | [2] | [3] | [4]

CCCCC(CC)COP(=O)(Oc1ccccc1)Oc1ccccc1 (stereo not given)
active: [5] 16 µM | [6] 5.87 µM | [7] 8.43 µM | [8] 5.32 µM

N#Cc1c(-c2ccc(Cl)cc2)[nH]c(C(F)(F)F)c1Br
inactive: [6] | [8]
active: [5] 20 µM | [7] 0.802 µM

CC(Cl)CN(C)C (stereo not given)
active: [5] 0.016 µM
inactive: [6] | [7] | [8]

CC(C)Nc1ccc(Nc2ccccc2)cc1
active: [5] 30.6 µM | [7] 20 µM
inactive: [6] | [8]

CCOP(=S)(S)OCC
inactive: [5] | [6] | [7] | [8]

FC(F)(F)C(F)(C(F)(F)F)C(F)(F)C(F)(F)CC1CO1 (stereo not given)
inactive: all assays above

O=S(=O)(F)C(F)(F)C(F)(F)C(F)(F)C(F)(F)C(F)(F)C(F)(F)C(F)(F)C(F)(F)F
inactive: all assays above

O=S1(=O)OCC2C(CO1)C1(Cl)C(Cl)=C(Cl)C2(Cl)C1(Cl)Cl (stereo not given)
inactive: [5] | [6] | [7] | [8]

O=c1ssc(Cl)c1Cl
active: [5] 11.1 µM | [6] 9.67 µM | [7] 5.58 µM | [8] 20 µM

OCC(F)(F)OC(F)(F)C(F)(F)OC(F)(F)C(F)(F)OC(F)(F)F
inactive: [2] | [9] | [10] | [5] | [12] | [13] | [14] | [16] | [6] | [17] | [18] | [19] | [20]
active: [1] 58.5 µM and 45.8 µM | [3] 43.8 µM and 44 µM | [9] 45.6 µM | [4] 46.5 µM and 50.9 µM | [10] 21.2 µM | [5] 20.9 µM | [11] 48.6 µM and 7.29 µM | [12] 49.2 µM | [15] 42.8 µM and 39.6 µM | [7] 21.9 µM and 21.6 µM | [8] 19.9 µM and 18.3 µM

O=C(O)C(F)(F)C(F)(F)C(=O)O
inactive: all assays above

C=CC(=O)OCC(F)(F)C(F)F
inactive: [1] | [3] | [9] | [4] | [10] | [5] | [11] | [12] | [14] | [15] | [16] | [6] | [17] | [7] | [8] | [18] | [19]
active: [1] 52.2 µM | [2] 12.7 µM and 18.4 µM | [13] 13.9 µM and 22.8 µM | [7] 41.2 µM | [8] 44 µM | [20] 30 µM and 29.3 µM

Nc1ccc([N+](=O)[O-])cc1Cl
inactive: [5] | [6] | [7] | [8]

O=P(OCC(Br)CBr)(OCC(Br)CBr)OCC(Br)CBr (stereo not given)
active: [8] 25.9 µM
inactive: [5] | [6] | [7]

Cc1c([N+](=O)[O-])cc2c(c1[N+](=O)[O-])C(C)(C)CC2(C)C
inactive: [5] | [6] | [7]
active: [8] 4.01 µM

OCC(F)(F)OC(F)(F)C(F)(F)OC(F)(F)CO
inactive: all assays above

O=C(O)C(F)(F)OC(F)(F)C(F)(F)OC(F)(F)C(=O)O
inactive: all assays above

CCOP(=S)(NC(C)C)Oc1ccccc1C(=O)OC(C)C (stereo not given)
inactive: [5] | [6] | [7] | [8]
